PubChem BioAssay AID1053197 (The Scripps Research Institute Molecular Screening Center, 2014)
Hit rate of the full screen: of about 370,000 compounds, about 2,600 (0.7%) were called active. The sample as a whole holds a higher share of actives than the screen did. Values without a mark were called inactive.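 The calls were made as follows: active = inhibition above a cutoff: mean of compounds within the control limits plus 3 SD of those (cut at about 17% in these data); inactive = the rest.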

The molecules below were run against Sialate O-acetylesterase (Homo sapiens) (UniProt Q9HAT2) (assay: human SIAE inhibitors, primary screen, biochemical, fluorescence polarization, FP-Rh probe, 1536-well HTS (AID 1053197;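 also: 0% = plate median of compound wells and 100% = probe without SIAE protein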)). Settings: SIAE FP-Rh probe binding, at 9.66 µM, stronger effect = higher value.
Sequence of Sialate O-acetylesterase (Homo sapiens) (Q9HAT2 whole entry, looked up): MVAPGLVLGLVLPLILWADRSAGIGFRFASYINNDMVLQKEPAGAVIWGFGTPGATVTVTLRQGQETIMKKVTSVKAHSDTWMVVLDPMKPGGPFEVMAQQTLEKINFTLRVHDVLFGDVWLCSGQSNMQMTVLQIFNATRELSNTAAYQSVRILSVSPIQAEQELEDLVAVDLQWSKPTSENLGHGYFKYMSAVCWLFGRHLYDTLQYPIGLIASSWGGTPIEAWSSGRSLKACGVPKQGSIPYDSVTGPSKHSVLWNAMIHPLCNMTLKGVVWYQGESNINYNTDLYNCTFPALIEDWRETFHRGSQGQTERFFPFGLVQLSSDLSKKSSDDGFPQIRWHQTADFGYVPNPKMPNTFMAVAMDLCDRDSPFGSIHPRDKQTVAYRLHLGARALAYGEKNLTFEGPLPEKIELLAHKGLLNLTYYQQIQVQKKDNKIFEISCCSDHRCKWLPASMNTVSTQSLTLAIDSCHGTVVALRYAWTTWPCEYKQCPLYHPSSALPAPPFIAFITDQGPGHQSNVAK

SMILES | inhibition
Cc1ccc(C(=O)N/C(=C/c2ccc(-c3cccc([N+](=O)[O-])c3)o2)C(=O)NCCCN(C)C)cc1 | 21.2% (active)
C=CCN1[C@H](CC(C)C)COc2cccc(N3CCCC3)c2S1(=O)=O | 6.71%
CN(CCO)c1cccc2c1S(=O)(=O)N(Cc1cn(Cc3ccc(C(F)(F)F)cc3)nn1)Cc1ccccc1O2 | -1.94%
O=C(CSc1nnc(COc2ccccc2)n1-c1ccc(Cl)cc1)Nc1ccc2c(c1)OCO2 | -2.77%
O=C(NCCC1=CCCCC1)C1CCN(S(=O)(=O)c2ccc(Cl)s2)CC1 | -2.35%
O=C(CSc1nc2c(c(=O)[nH]1)CCCC2)N1CCCCC1 | 1.16%
Nc1ncnc2c1ncn2[C@@H]1O[C@H](C(=O)N2CCCN(Cc3ccccc3F)CC2)[C@@H](O)[C@H]1O | -1.61%
O=C1CC[C@@H](COc2ccc3[nH]cc(-c4ccccc4)c3c2-c2ccccc2)N1 | 3.06%
C#CCNC(=O)C[C@H]1C[C@@]2(C(=O)OC)C(=C[C@H](C(C)C)O[C@@H]2C2CC2)N(Cc2ccco2)C1=O | 4.68%
CCCCC[C@H](C)N1C[C@@H](COCc2ccccc2)Oc2cc(N3CC[C@@H](N(C)C)C3)ccc2S1(=O)=O | 23.3% (active)
CC(CCN1CCC(C(O)(c2ccccc2)c2ccccc2)CC1)Oc1ccc(C(F)(F)F)cc1 (stereo unspecified) | 8.83%
COc1cc(/C=N\Nc2nc(-c3cccs3)c(NC(C)=O)s2)ccc1O | 18.3% (active)
O=C(CN1CCCc2ccccc21)NCc1ccc(F)cc1 | 7.37%
CCOC(=O)[C@@]12CN(C(=O)OC(C)(C)C)CC=C1N(Cc1ccc(OC)cc1)C(=O)[C@H]2CC(=O)NCc1ccc(OC)c(OC)c1 | 4.2%
O=C(CCl)NC1CCCCN(Cc2cccc(C(F)(F)F)c2)C1=O (stereo unspecified) | 1.33%
Cc1ccc(Nc2nc(-c3ccc(O)cc3O)cs2)nc1 | 20.7% (active)
Cc1cc(C)nc(NC(=S)N2CCN(c3ccc(C(F)(F)F)cn3)CC2)c1 | -2.17%
CN(C)c1ccc(N/C=C/C(=O)C(F)(F)F)cc1 | 17.9% (active)
CC(=O)NS(=O)(=O)c1ccc(N/C(N)=N/c2nc(C)cc(C)n2)cc1 | -5.5%

SMILES | inhibition
Cc1cc2nc3c(=O)[nH]c(=O)nc-3n(C[C@H](O)[C@H](O)[C@H](O)CO)c2cc1C | 6.59%
C/C(=N\NC(=O)c1cccnc1)c1ccc(-n2ccnc2)cc1 | 2.74%
CC(C)(C)c1cnnn1-c1ccc([N+](=O)[O-])cc1 | -4.05%
C=CCN1C(=O)[C@@H](CC(=O)NCCCOCCCC)[C@]2(C(=O)OCC)CCCCC/C=C/12 | -0.48%
O=S(=O)(c1ccccc1)N1CCC(c2nc3ccccc3o2)CC1 | 6.75%
O=C(NC1CCCCN(Cc2ccc(Cl)cc2)C1=O)c1ccc(Br)cc1 (stereo unspecified) | -3.06%
CN(C)Cc1cn(-c2ccc(-c3noc4c3C(=O)N(CC(=O)N3CCOCC3)CC4)cc2)nn1 | -2.28%
Cc1cc(NS(=O)(=O)c2ccc(NC(=O)CSc3nnc(SCc4ccc(F)cc4)s3)cc2)nc(C)n1 | -8.85%
CC(=O)c1cc(-c2ccc3ccccc3c2)c(=O)n2c1CCC2 | -1.29%
CCOc1ccc(NC(=O)CSc2nc3ccccc3c(=O)n2Cc2cccs2)cc1 | 0.33%
CC(CCN1CCC(C(O)(c2ccccc2)c2ccccc2)CC1)Oc1ccc([N+](=O)[O-])cc1Cl (stereo unspecified) | 1.3%
CCOc1ccc(Nc2nc(Cc3nnc(SCC(=O)c4ccc(C)cc4)o3)cs2)cc1 | 18.2% (active)
CCOc1ccc(Nc2nc(Cc3nnc(SCC(=O)NC4CCCC4)n3C)cs2)cc1 | 19.1% (active)
CCCCC[C@H](C)N1C[C@@H](COCc2ccccc2)Oc2cc(N3CCC[C@@H]3CO)ccc2S1(=O)=O | 2.79%
COc1ccc(N)c(C)c1 | 15.1%
COCC1CCN(C(=O)c2ccc3oc(Cc4ccccc4)nc3c2)C1 (stereo unspecified) | -5.51%
CCC1C(=O)NCCN1C(=O)c1ccc2nc(Cc3ccc(OC)cc3)oc2c1 (stereo unspecified) | -0.21%
COC(=O)[C@]12C[C@H](CC(=O)NCc3cccs3)C(=O)N(CCc3ccc(OC)c(OC)c3)C1=C[C@H](C(C)C)O[C@@H]2C1CC1 | 9.66%
CC(=O)CSc1nnc(CSc2ncccn2)n1C1CCCCC1 | 23.7% (active)

SMILES | inhibition
COc1ccccc1/C=C/CN1CCC(CO)(Cc2ccccc2)CC1 | -3.81%
O=C(Nc1ccccc1)N1CCN(Cc2nc3ccccc3c(=O)[nH]2)CC1 | 12.6%
CCOc1ccc2nc(NC(=O)CSc3nc4c(c(=O)n(C)c(=O)n4C)n3CC)sc2c1 | -3.15%
O=C(Nc1cc(F)cc(F)c1)OC1CCC12CCC(c1ccccc1)CC2 (stereo unspecified) | -17%
CCC1(C)COC(c2ccc(OC)c(OC)c2)OC1 (stereo unspecified) | -0.64%
NC(=O)Cn1cc(/C=N\NS(=O)(=O)c2ccccc2)c2ccccc21 | 10.5%
COc1ccc(C2C(C(C)=O)=C(O)C(=O)N2CCc2c[nH]c3ccccc23)cc1 (stereo unspecified) | 18.4% (active)
COc1cc(/C=C(\C#N)C(=O)Nc2ccc3ccccc3c2)c([N+](=O)[O-])cc1OC | -1.47%
CN(C)CC(=O)N[C@@H]1C[C@@H]2O[C@H](CO)CC[C@@H]2O[C@@H]1CCc1ccc(C#Cc2ccccc2)cc1 | 5.34%
CC(C)CCNC(=O)C1CCCN(S(=O)(=O)c2ccc(F)cc2)C1 (stereo unspecified) | 23.3% (active)
C=CCN1C(=O)[C@@H](CC(=O)NCC2CCCCC2)[C@]2(C(=O)OC)CCCCC=C12 | 20.8% (active)
COc1cccc(N2CCN(CC(=O)N(C)Cc3ccc(F)cc3)CC2)c1 | 1.64%
CCOc1ccc(-c2nnc3ccc(SC)nn23)cc1 | -1.24%
NNC(=O)c1oc2nc(-c3ccccc3)cc(-c3ccco3)c2c1N | 19.6% (active)
O=C(c1ccncc1)N1CC[C@H]2[C@H](CCCN2Cc2ccc(F)cc2)C1 | 2.68%
COC(=O)C1CN(CC(C)C)CCS(=O)(=O)N1Cc1ccc(F)cc1 (stereo unspecified) | -0.32%
C=CCN1C(=O)[C@@H](CC(=O)NCCCCc2ccccc2)[C@]2(C(=O)OCC)CCCCC/C=C/12 | -2.6%
Cc1cccc(N2C(=O)SC(SC(=Nc3ccccc3)Nc3ccccc3)C2=O)c1 (stereo unspecified) | 18.1% (active)
